As usually defined, the inhibition is the drop in the measured response relative to a control, in per cent.

Structures are written as SMILES.

The first assay concerns the target T1, Serine/threonine-protein kinase Nek2 (Homo sapiens) (UniProt P51955).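 Also: reported values are mean percent inhibition of NEK2.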
T1 sequence (whole entry): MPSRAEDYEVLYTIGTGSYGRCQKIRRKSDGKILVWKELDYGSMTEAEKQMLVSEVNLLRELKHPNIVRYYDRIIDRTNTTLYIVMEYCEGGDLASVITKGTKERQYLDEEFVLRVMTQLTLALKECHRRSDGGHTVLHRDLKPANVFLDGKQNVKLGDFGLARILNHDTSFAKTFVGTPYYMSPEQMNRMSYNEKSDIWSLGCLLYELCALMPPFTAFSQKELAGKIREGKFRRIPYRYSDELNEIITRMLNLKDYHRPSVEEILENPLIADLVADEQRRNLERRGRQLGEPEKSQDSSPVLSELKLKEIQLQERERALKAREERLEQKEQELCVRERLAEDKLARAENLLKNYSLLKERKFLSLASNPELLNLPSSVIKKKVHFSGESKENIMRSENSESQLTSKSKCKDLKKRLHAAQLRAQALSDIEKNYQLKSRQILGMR
To be noted: at 1 µM.
As for `CCc1ccc(Oc2nccc(-c3c(-c4ccc(F)cc4)ncn3C3CCNCC3)n2)cc1`, the inhibition came to 2.36%.
The same measure, in the same setting: the result for `C#Cc1cccc(Nc2ncnc3ccc(OCCCCNCCS(C)(=O)=O)cc23)c1` reads 6.09%; that for `NC(=O)c1ccc(Oc2nccc(-c3c(-c4ccc(F)cc4)ncn3C3CCNCC3)n2)cc1`, 5.63%; that for `COC(=O)Nc1nc2ccc(Sc3ccc(NC(=O)Nc4cc(C(F)(F)F)ccc4F)cc3)cc2[nH]1`, -0.82%.
Same read-out and setting: as for `CCC(=O)Nc1ccc(C)c(-c2ccc(C(=O)NCC3CC3)cc2)c1`, the figure is 0.77%.
Same read-out and setting: the result for `COc1cccc(-n2cnc3c(N/N=C/c4ccncc4)ncnc32)c1` reads -1.3%.
As for `Cc1ccc(C(=O)NC2CCC2)cc1-c1ccc(C(=O)NCC2CC2)cc1`, the inhibition came to 3.71%.
On the same count and under the same terms, the result for `c1ccc(-c2n[nH]cc2-c2ccnc(-c3ccc(OCCN4CCOCC4)cc3)c2)nc1` reads -2.74%; that for `O=C1NC(=O)C(c2cccc(Cl)c2)=C1Nc1ccc(Cl)c(C(=O)O)c1`, 3.63%; that for `C[C@@H](Oc1cc(-n2cnc3ccc(OC4CCN(C)CC4)cc32)sc1C(N)=O)c1ccccc1Cl`, 39.5%.
As to `CS(=O)(=O)CCNCc1ccc(-c2ccc3ncnc(Nc4ccc(OCc5ccccc5)c(Br)c4)c3c2)o1`, the inhibition worked out at 3.81%.
Same read-out and setting: as for `COc1cc(N2CCN(C(C)C)CC2)ccc1Nc1nc(Nc2ccc(F)cc2C(=O)NC[C@@H](O)CO)c2cc[nH]c2n1`, the figure is 5.19%.
Still for that read-out and setting: as for `Clc1ccc(CNc2nccc(-c3cnn4ncccc34)n2)cc1`, the figure is 0.52%; as for `COc1cc(Nc2ncc(-c3ccccc3)o2)cc(OC)c1OC`, -0.62%.
Still for that read-out and setting: the result for `O=C(Nc1n[nH]c2nc(-c3ccc(O)cc3)c(Br)cc12)C1CC1` reads 9%; that for `Fc1ccc(-c2ncn(C3CCNCC3)c2-c2ccnc(Oc3ccc4c(c3)OCO4)n2)cc1`, 6.41%; that for `NC(=O)c1cc(-c2ccncc2)cc(-c2ccccc2)c1N`, 6.13%.
In the case of `Fc1ccc(-c2ncn(C3CCNCC3)c2-c2ccnc(Oc3ccc(Oc4ccccc4)cc3)n2)cc1`, the inhibition is 3.38%.

In another assay the target is Serine/threonine-protein kinase Nek6 (Homo sapiens) (UniProt Q9HC98). The conditions noted are these: at 0.1 µM.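 Also: values are the mean percent inhibition of NEK6.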
Sequence of Serine/threonine-protein kinase Nek6 (Homo sapiens) (Q9HC98 whole entry): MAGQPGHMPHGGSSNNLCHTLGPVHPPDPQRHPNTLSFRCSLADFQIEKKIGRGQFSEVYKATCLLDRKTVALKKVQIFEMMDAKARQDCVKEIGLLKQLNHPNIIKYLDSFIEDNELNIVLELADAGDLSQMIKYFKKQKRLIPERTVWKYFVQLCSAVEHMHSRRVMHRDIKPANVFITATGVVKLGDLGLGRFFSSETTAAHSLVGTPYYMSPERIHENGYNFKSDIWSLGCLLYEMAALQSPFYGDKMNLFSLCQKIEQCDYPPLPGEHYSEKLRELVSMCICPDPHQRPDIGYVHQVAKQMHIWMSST
Regarding `CN1CCN(CCCNc2nc3ccc(Oc4ccc(NC(=O)Nc5cc(C(F)(F)F)ccc5F)cc4)cc3[nH]2)CC1`, the inhibition amounted to 3.67%.
For the compound `NS(=O)(=O)c1ccc(N/N=C2\C(=O)Nc3ccc(-c4cnco4)cc32)cc1`, the inhibition amounted to 1.55%.
Still for that read-out and setting: the result for `O=C1Nc2ccccc2/C1=C/Nc1ccc(-n2cncn2)cc1` reads 4.59%; that for `Cc1nnc(-c2ccc(C)c(-c3ccc(C(=O)NCc4ccc(Cl)cc4)cc3)c2)o1`, 3.46%.
Same read-out and setting: the result for `CN(C)CCCNc1nccc(-c2c(-c3ccc(F)cc3)nn3cc(C(F)(F)F)ccc23)n1` reads 1.82%; that for `COc1ccc2ncn(-c3cc(O[C@H](C)c4ccccc4Cl)c(C(N)=O)s3)c2c1`, 0.15%; that for `CCS(=O)(=O)c1ccc(OC)c(Nc2ncc(-c3cccc(-c4ccccc4F)c3)o2)c1`, 1.36%.
The same measure, in the same setting: the result for `O=C(Nc1n[nH]c2cc(-c3ccccc3)ccc12)C1CC1` reads 0.8%; that for `COc1ccc(-c2ccc3c(NC(=O)C4CC4)n[nH]c3n2)cc1`, 2.4%.
On to `COc1cc(Nc2ncc3c(C)nc(-c4cccc(C(F)(F)F)c4)n3n2)cc(OC)c1OC`, for which the inhibition was found to be 4.4%.
The same measure, in the same setting: the result for `Cc1ccc(NC(=O)c2ccoc2)cc1-c1ccc(C(=O)NCC2CC2)cc1` reads 2.49%; that for `Fc1ccc(-c2nc3n(c2-c2ccncc2)CCS3)cc1`, 0.55%.
The same measure, in the same setting: as for `NS(=O)(=O)c1ccc(N/N=C2\C(=O)Nc3ccc(C(=O)NCCCn4ccnc4)cc32)cc1`, the figure is 2.7%; as for `CCN(CC)Cc1ccc(Nc2nccc(-c3cnn4ncccc34)n2)cc1`, 1.02%; as for `NC(=O)c1cc(-c2ccc(F)cc2)cc(-c2ccncc2)c1N`, 4.68%.
The same measure, in the same setting: the result for `Nc1nccc(-c2c(-c3ccc(F)cc3)ncn2C2CCC(O)CC2)n1` (configuration not stated) reads -4.15%; that for `CCc1ccc(Oc2nccc(-c3c(-c4ccc(F)cc4)ncn3C3CCNCC3)n2)cc1`, 2.41%; that for `C#Cc1cccc(Nc2ncnc3ccc(OCCCCNCCS(C)(=O)=O)cc23)c1`, 3.67%.
On to `NC(=O)c1ccc(Oc2nccc(-c3c(-c4ccc(F)cc4)ncn3C3CCNCC3)n2)cc1`, for which the inhibition amounted to 1.6%.
For the compound `COC(=O)Nc1nc2ccc(Sc3ccc(NC(=O)Nc4cc(C(F)(F)F)ccc4F)cc3)cc2[nH]1`, the inhibition was found to be 0.73%.
On the same count and under the same terms, as for `CCC(=O)Nc1ccc(C)c(-c2ccc(C(=O)NCC3CC3)cc2)c1`, the figure is 2.45%.
Turning to `COc1cccc(-n2cnc3c(N/N=C/c4ccncc4)ncnc32)c1`, the inhibition stood at 2.37%.
On the same count and under the same terms, the result for `Cc1ccc(C(=O)NC2CCC2)cc1-c1ccc(C(=O)NCC2CC2)cc1` reads -0.33%.
The same measure, in the same setting: the result for `c1ccc(-c2n[nH]cc2-c2ccnc(-c3ccc(OCCN4CCOCC4)cc3)c2)nc1` reads -1.49%; that for `O=C1NC(=O)C(c2cccc(Cl)c2)=C1Nc1ccc(Cl)c(C(=O)O)c1`, 2.53%; that for `C[C@@H](Oc1cc(-n2cnc3ccc(OC4CCN(C)CC4)cc32)sc1C(N)=O)c1ccccc1Cl`, -0.34%.
Same read-out and setting: the result for `CS(=O)(=O)CCNCc1ccc(-c2ccc3ncnc(Nc4ccc(OCc5ccccc5)c(Br)c4)c3c2)o1` reads 4.55%.
Consider `COc1cc(N2CCN(C(C)C)CC2)ccc1Nc1nc(Nc2ccc(F)cc2C(=O)NC[C@@H](O)CO)c2cc[nH]c2n1`, for which the inhibition stood at 1.82%.
Still for that read-out and setting: as for `Clc1ccc(CNc2nccc(-c3cnn4ncccc34)n2)cc1`, the figure is 3.94%; as for `COc1cc(Nc2ncc(-c3ccccc3)o2)cc(OC)c1OC`, -1.01%; as for `O=C(Nc1n[nH]c2nc(-c3ccc(O)cc3)c(Br)cc12)C1CC1`, 3.51%.
Same read-out and setting: the result for `Fc1ccc(-c2ncn(C3CCNCC3)c2-c2ccnc(Oc3ccc4c(c3)OCO4)n2)cc1` reads 1.13%; that for `NC(=O)c1cc(-c2ccncc2)cc(-c2ccccc2)c1N`, 2.63%.
For `Fc1ccc(-c2ncn(C3CCNCC3)c2-c2ccnc(Oc3ccc(Oc4ccccc4)cc3)n2)cc1`, the inhibition is -2.46%.
